Our source for the growth values is PubChem BioAssay (NCI).

The panel holds about 83,000 compounds, 20% with a hit somewhere; the sample as a whole holds those more often.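 A percent growth of 40 corresponds to 60% growth inhibition; 0 means no net growth; -100 means all cells died. Active threshold: below 10.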 Values without a mark were called inactive. Activity calls are given as the source filed them.

Test systems include HCT-15 colon; HT29 colon; SNB-75 CNS; SNB-19 CNS; U251 CNS; PC-3 prostate; SK-MEL-5 melanoma; UACC-62 melanoma; LOX IMVI melanoma; SK-MEL-28 melanoma; SK-MEL-2 melanoma; EKVX NSCLC; SN12C renal; UO-31 renal; TK-10 renal; ACHN renal; CAKI-1 renal; A498 renal; CCRF-CEM leukemia.
Assay in all cases: NCI-60 one-dose screen, 48 h (100 = growth as untreated, 0 = no growth, -100 = all killed)
What all share (details): 10 µM unless noted

For the compound `CC(C)=CCC[C@](C)(O)[C@H]1CC[C@]2(C)[C@@H]1CC[C@@H]1[C@@]3(C)C/C(=C/c4ccccc4)C(=O)C(C)(C)[C@@H]3CC[C@]12C`, the growth is 93.6% in the experiment with HCT-15 colon; 99.9% with HT29 colon; 67.2% in the experiment with SNB-75 CNS; 88% with SNB-19 CNS; 85.8% in the experiment with U251 CNS; 79.6% in the experiment on PC-3 prostate. Moreover, the growth in the experiment on SK-MEL-5 melanoma is 98.7%; with UACC-62 melanoma, 88.2%; in the experiment on LOX IMVI melanoma, 93.4%; with SK-MEL-28 melanoma, 104%; in the experiment with SK-MEL-2 melanoma, 98.3%; with EKVX NSCLC it was 96.4%. The growth is 91% in the experiment with SN12C renal; 66.7% in the experiment with UO-31 renal; 63.8% in the experiment with TK-10 renal; 96.3% with ACHN renal; 53.7% in the experiment with CAKI-1 renal; 85.6% in the experiment with A498 renal. Also, the growth in the experiment with CCRF-CEM leukemia is 87.8%.
`COc1cc(NC(=O)CSc2nc3ccc(C)cc3c(=O)n2Cc2ccccc2)cc(OC)c1OC`: the growth was 84.4% in the experiment on HCT-15 colon; 70.6% in the experiment on HT29 colon; -5.79% (active) in the experiment on SNB-75 CNS; 89.8% with SNB-19 CNS; 57.6% with U251 CNS; 74.1% in the experiment on PC-3 prostate. Further, the growth with SK-MEL-5 melanoma was 39.3%; in the experiment on UACC-62 melanoma it was 53.2%; in the experiment with LOX IMVI melanoma it was 61.7%; with SK-MEL-28 melanoma it was 75.1%; in the experiment on SK-MEL-2 melanoma, 57.2%; with EKVX NSCLC, 84.9%. Moreover, the growth in the experiment with SN12C renal was 83.5%; in the experiment on UO-31 renal, 71.4%; in the experiment with TK-10 renal, 55.4%; in the experiment with ACHN renal it was 38%; in the experiment on CAKI-1 renal, 82.4%; with A498 renal, 14.1%. In the experiment on CCRF-CEM leukemia, the growth was 94.1%.
Regarding `COc1cc(C2C3=C(COC3=O)N(CCO)c3cc4c(cc32)CCC4)cc(OC)c1OC` (centres undefined), the growth in the experiment with HCT-15 colon was 10.9%; in the experiment with HT29 colon, 2.19% (active); in the experiment with SNB-75 CNS, 61.3%; in the experiment with SNB-19 CNS, -12.9% (active); with U251 CNS, 7.16% (active); in the experiment with PC-3 prostate, 21.3%. Moreover, the growth in the experiment on SK-MEL-5 melanoma was -60.3% (active); in the experiment on UACC-62 melanoma, 31.2%; in the experiment with LOX IMVI melanoma, 21.6%; in the experiment with SK-MEL-28 melanoma, 54.3%; in the experiment on SK-MEL-2 melanoma, 6.85% (active); in the experiment with EKVX NSCLC it was 29.6%. Also, the growth was 23.9% in the experiment on SN12C renal; 31.9% in the experiment on UO-31 renal; 55.3% in the experiment with TK-10 renal; 26.1% in the experiment with ACHN renal; 28.7% with CAKI-1 renal; -20.4% (active) with A498 renal.
Regarding `CCN(c1ccccc1)S(=O)(=O)c1cc([N+](=O)[O-])ccc1Cl`, the growth with HCT-15 colon was 75.7%; in the experiment with HT29 colon, 63%; in the experiment with SNB-75 CNS, 66.2%; with SNB-19 CNS, 85%; in the experiment with U251 CNS it was 59.2%; in the experiment on PC-3 prostate, 76.8%. Moreover, the growth was 45.3% in the experiment with SK-MEL-5 melanoma; 57.5% in the experiment on UACC-62 melanoma; 52.4% in the experiment with LOX IMVI melanoma; 88.8% in the experiment with SK-MEL-28 melanoma; 46.2% with SK-MEL-2 melanoma; 88.3% with EKVX NSCLC. The growth is 60.7% with SN12C renal; 53.9% in the experiment with UO-31 renal; 107% in the experiment on TK-10 renal; 79.9% in the experiment on ACHN renal; 48.1% in the experiment with CAKI-1 renal; 71.9% in the experiment with A498 renal. In the experiment on CCRF-CEM leukemia, the growth was 52%.
In the case of `Cc1ccc(NS(=O)(=O)c2ccc(-c3cnc(C4CC4)o3)cc2)cc1C(F)(F)F`, the growth in the experiment with HCT-15 colon is 35.2%; with HT29 colon, 28.5%; with SNB-75 CNS, 46.6%; in the experiment with SNB-19 CNS it was 61%; in the experiment with U251 CNS it was 68.5%; in the experiment with PC-3 prostate it was 68.1%. The growth was 49% in the experiment on SK-MEL-5 melanoma; 47.3% in the experiment on UACC-62 melanoma; 55.9% in the experiment on LOX IMVI melanoma; 64.1% in the experiment on SK-MEL-28 melanoma; 84.8% in the experiment with SK-MEL-2 melanoma; 75.3% in the experiment on EKVX NSCLC. For the same compound, the growth in the experiment with SN12C renal is 88.6%; in the experiment with UO-31 renal it was 58%; in the experiment with TK-10 renal, 93.7%; in the experiment on ACHN renal it was 76.4%; in the experiment on CAKI-1 renal, 42.7%; with A498 renal it was 47%. Besides, the growth in the experiment with CCRF-CEM leukemia is 56.8%.
On to `COc1ccc2nc(-c3ccc(-c4noc(-c5cc(OC)c(OC)c(OC)c5)n4)cc3)[nH]c2c1`, for which the growth with HCT-15 colon was 30.2%; in the experiment on HT29 colon, 20.2%; in the experiment with SNB-75 CNS, 35.4%; in the experiment on SNB-19 CNS, 76.8%; in the experiment on U251 CNS, 25.1%; with PC-3 prostate, 95.2%. The growth with SK-MEL-5 melanoma was 45%; with UACC-62 melanoma, 99.8%; with LOX IMVI melanoma, 67.5%; with SK-MEL-28 melanoma, 51.3%; with SK-MEL-2 melanoma it was 99.2%; in the experiment on EKVX NSCLC, 91.9%. Besides, the growth is 80.7% in the experiment with SN12C renal; 108% in the experiment on UO-31 renal; 102% in the experiment with TK-10 renal; 97.9% with ACHN renal; 96.5% with CAKI-1 renal; 101% with A498 renal.
Take `COc1ccc2[nH]c(O)c(/C=c3/cc4c(c(-c5ccc(F)cc5)n3)=Nc3ccccc3-4)c2c1`: the growth in the experiment on HCT-15 colon is 26.7%; with HT29 colon it was -29.8% (active); with SNB-75 CNS, 82.6%; in the experiment on SNB-19 CNS, 78%; in the experiment with U251 CNS it was 66.3%; with PC-3 prostate, 85%. Also, the growth was 72.1% in the experiment on SK-MEL-5 melanoma; 90.2% in the experiment with UACC-62 melanoma; 68.9% in the experiment with LOX IMVI melanoma; 93.9% with SK-MEL-28 melanoma; 103% in the experiment on SK-MEL-2 melanoma; 74.1% with EKVX NSCLC. The growth with SN12C renal was 88.6%; in the experiment with UO-31 renal, 72.5%; with TK-10 renal it was 107%; in the experiment on ACHN renal, 92.2%; with CAKI-1 renal, 87%; with A498 renal, 70.2%.
On to `COc1cc(CC(=O)n2ncc3ccc(N)cc32)cc(OC)c1OC`, for which the growth was 88.2% in the experiment with HCT-15 colon; 109% in the experiment on HT29 colon; 87.3% in the experiment with SNB-75 CNS; 101% in the experiment on SNB-19 CNS; 98.4% in the experiment with U251 CNS; 88.2% in the experiment with PC-3 prostate. In addition, the growth in the experiment on SK-MEL-5 melanoma was 92.9%; with UACC-62 melanoma, 92.9%; in the experiment on LOX IMVI melanoma, 90.1%; in the experiment on SK-MEL-28 melanoma it was 99.9%; with SK-MEL-2 melanoma, 98%; with EKVX NSCLC, 91.8%. The growth was 107% in the experiment on SN12C renal; 70.2% in the experiment with UO-31 renal; 108% in the experiment with TK-10 renal; 94.9% in the experiment on ACHN renal; 85.9% in the experiment with CAKI-1 renal; 97.4% in the experiment on A498 renal. The growth in the experiment on CCRF-CEM leukemia was 101%.
